Reference: PubChem BioAssay (EPA / NIEHS)
Records with an inconclusive call do not appear. The source made the active and inactive calls. Rule for the calls: active = hit-call score of the fitted dose curve at least 0.9, where 1 is the maximum; inconclusive = response in the unintended direction; inactive = score below 0.9.

The compounds below were run against human Phosphodiesterase 4A1 (PDE4A1), PDE4A (gene 5141) (UniProt P27815) (assay: NVS_ENZ_hPDE4A1: NovaScreen (NVS) Enzymatic Assay for human Phosphodiesterase 4A1 (PDE4A1) (AID 2283191)).
Chain of human Phosphodiesterase 4A1 (PDE4A1), PDE4A (gene 5141) (P27815 whole entry, looked up): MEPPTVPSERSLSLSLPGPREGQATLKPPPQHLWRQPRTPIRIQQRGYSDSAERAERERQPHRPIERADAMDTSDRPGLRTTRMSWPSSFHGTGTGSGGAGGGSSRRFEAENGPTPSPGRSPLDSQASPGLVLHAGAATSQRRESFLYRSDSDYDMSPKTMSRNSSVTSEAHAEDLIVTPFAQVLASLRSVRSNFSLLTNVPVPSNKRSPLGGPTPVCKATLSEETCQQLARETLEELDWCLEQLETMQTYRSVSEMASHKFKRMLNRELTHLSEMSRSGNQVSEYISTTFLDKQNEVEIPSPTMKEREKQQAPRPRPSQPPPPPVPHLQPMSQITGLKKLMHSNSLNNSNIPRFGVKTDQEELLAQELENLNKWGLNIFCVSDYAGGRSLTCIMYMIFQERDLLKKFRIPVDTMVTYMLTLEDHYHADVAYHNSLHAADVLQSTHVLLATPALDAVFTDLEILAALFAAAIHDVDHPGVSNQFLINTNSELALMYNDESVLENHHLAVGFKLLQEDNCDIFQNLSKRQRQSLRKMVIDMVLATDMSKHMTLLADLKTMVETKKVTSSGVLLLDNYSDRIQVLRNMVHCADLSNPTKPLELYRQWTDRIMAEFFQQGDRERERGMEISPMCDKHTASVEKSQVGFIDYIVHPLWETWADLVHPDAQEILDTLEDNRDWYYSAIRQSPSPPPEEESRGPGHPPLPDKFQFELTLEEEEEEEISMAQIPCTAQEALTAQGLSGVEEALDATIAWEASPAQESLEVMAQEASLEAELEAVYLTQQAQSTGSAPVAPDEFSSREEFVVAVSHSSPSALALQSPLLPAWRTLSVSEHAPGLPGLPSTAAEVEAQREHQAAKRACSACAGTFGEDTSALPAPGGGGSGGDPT
Method in brief: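 Cell-free recombinant human PDE4A1 with fluorescent substrate; product separated by electrophoretic mobility shift, 1 h. Screened at 25 uM, then up to 50 uM in concentration-response; loss of signal fitted against DMSO.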

SMILES	outcome	AC50
O=C(O)c1cc(Oc2ccc(C(F)(F)F)cc2Cl)ccc1[N+](=O)[O-]	inactive	–
CCOP(=S)(OCC)Oc1cc(C)nc(C(C)C)n1	inactive	–
CCCOCC(=Nc1ccc(Cl)cc1C(F)(F)F)n1ccnc1	inactive	–
CCC(=O)Nc1ccc(Cl)c(Cl)c1	–	25 µM (active)
Cc1cc(C2CC2)nc(Nc2ccccc2)n1	inactive	–
CCOP(=S)(OCC)Oc1ccc([N+](=O)[O-])cc1	inactive	–
CCNc1nc(Cl)nc(NC(C)(C)C#N)n1	–	0.39 µM (active)
CN(C)[C@@H]1C(=O)C(C(N)=O)=C(O)[C@@]2(O)C(=O)C3=C(O)c4c(O)cccc4[C@@](C)(O)[C@H]3[C@H](O)[C@@H]12	–	23.1 µM (active)
CSc1nc(NC(C)C)nc(NC(C)C)n1	–	3.43 µM (active)
CC[C@H](C)[C@H]1O[C@]2(C=C[C@@H]1C)C[C@@H]1C[C@@H](C/C=C(\C)[C@@H](O[C@H]3C[C@H](OC)[C@@H](O[C@H]4C[C@H](OC)[C@@H](NC)[C@H](C)O4)[C@H](C)O3)[C@@H](C)/C=C/C=C3\CO[C@@H]4[C@H](O)C(C)=C[C@@H](C(=O)O1)[C@]34O)O2	–	25 µM (active)
COc1ccc(C(=CC(=O)N2CCOCC2)c2ccc(Cl)cc2)cc1OC	–	0.0383 µM (active)
C[Si](Cn1cncn1)(c1ccc(F)cc1)c1ccc(F)cc1	–	7.33 µM (active)
